# FMDV inh – foot and mouth disease virus antiviral activity. FMDV antiviral cell-based qHTS. Potency, µM (doses to about 57.9 µM), without a hit: top-dose activity change, negative = inhibition, hits mostly inhibitors. actives 1.2% (n = 410,000). AID 1159524; calls by dose curve; tested in HEK293T cells; also: read-out not given here; potency is read from the fitted curve at half-maximal effect; % is scaled to controls: 0 for no effect and ±100 for the full control effect; nearly all actives have a fitted effect of over 45% in size
# HCV inh – inhibitors of hepatitis C virus infection. Potency, µM (titrated, usually from 41.8 µM), for inactives: at the highest dose activity change, negative = inhibition, most hits filed as inhibitors. Huh7.5.1 HCVcc-Cre infection, luciferase reporter, 44 h. actives 3.4% (n = 340,000). AID 651820; active = well fitted inhibition curve with a large enough effect; inconclusive = small, poorly fitted or top-dose-only effect, or another doubt; inactive = no such curve, though single readings can be large or run the other way; also: potency is read from the fitted curve at half-maximal effect; % is scaled to controls: 0 for no effect and ±100 for the full control effect
#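 A cell-based infection assay in which seeded cells (1,000 per well) receive test compound after 4 h, are inoculated with HCVcc-Cre at approximately 0.5 moi, and are incubated 44 h before luminescence detection.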
# Cycloheximide cs – affects cycloheximide protein synthesis inhibition readout, counter-screen; max response, %; actives 12% (n = 300,000); cell reporter, cycloheximide protein synthesis inhibition counterscreen; in the data active = max response mostly above about 13%, no sharp cut-off; inactive = mostly below about 14%; also: read at 38.3 µM for the half of the compounds with a filed dose; 0% is about no effect
# Lassa entry inh – Lassa virus entry inhibition; Lassa virus pseudotype entry inhibition, cell reporter; Potency, µM (doses to about 37.9 µM), inactives show at the highest dose activity change, negative = inhibition, hits mostly inhibitors; actives 1.2% (n = 300,000); AID 540256; calls by dose curve; tested in HEK293 cells; also: potency is read from the fitted curve at half-maximal effect; % is scaled to controls: 0 for no effect and ±100 for the full control effect; nearly all actives have a fitted effect of over 50% in size
# Shiga toxin inh – inhibitors of Shiga toxin in Vero cells. Vero cells, Shiga toxin protein synthesis inhibition reporter. inhibition, % at 38.7 µM. actives 9.2% (n = 290,000). AID 2315; in the data active = inhibition mostly above about 28%, no sharp cut-off; inactive = mostly below about 43%; also: 0% is about no effect
# Marburg entry inh – Marburg virus entry inhibition. Marburg virus pseudotyped entry inhibition, cell reporter. Potency, µM (titrated, usually from 37.8 µM), for inactives: at the highest dose activity change, negative = inhibition, hits mostly inhibitors. actives 1.8% (n = 300,000). AID 540276; calls by dose curve; tested in HEK293 cells; also: potency is read from the fitted curve at half-maximal effect; % is scaled to controls: 0 for no effect and ±100 for the full control effect
# Starred values were filed as active, the others as inactive; ? = inconclusive; · = no result shown; [ ] = remark or other dose. Rows were chosen to be rich in hits. Some 13% of all compounds tested hit in one or more screens of this group.
SMILES,FMDV inh,HCV inh,Cycloheximide cs,Lassa entry inh,Shiga toxin inh,Marburg entry inh
CC(C)[C@H](NS(=O)(=O)c1ccccc1)C(=O)OCC(=O)Nc1cccc(S(N)(=O)=O)c1,3%,-4%,·,-13%,·,-2%
CCN(CC)CCCNC(=O)CSc1c2c(nc3cc(Cl)ccc13)CCCC2,32µM*,10µM*,-10,?,-23,?
CC(=O)c1ccc(NS(=O)(=O)Cc2ccccc2)cc1,·,1%,-3,14%,-13,3%
COc1ccc(OCCSc2nnc3sc4ccccc4n23)cc1,·,17%,60*,15%,67,3%
COc1ccc(N=C2SCC(=O)N2Cc2ccccc2)cc1,-22%,5%,22,-19%,2,-4%[46.1 µM]
CC(C)Nc1oc(-c2cccc3ccccc23)nc1C#N,·,?,30*,10%,84*,-2%
O=C(NC1CC1)C1CCN(c2nc3ccccc3s2)CC1,14%,-17%,23*,-22%[46.1 µM],63*,?
CC(C)c1nc2ccc(NC(=O)C34CC5CC(CC(C5)C3)C4)cc2[nH]1,·,-23%,20*,20%,48,?
O=C(CCNC(=O)c1ccccc1)N=Nc1c(O)[nH]c2ccccc12,·,·,3,·,2,·
c1cncc(C2Nc3ccccc3-c3nc4ccccc4n32)c1 (configuration not stated),20%,?,30*,-13%,29*,-3%
c1cncc(-c2nc3c(ccc4ccccc43)[nH]2)c1,·,?,12*,19%,77*,-26%
COc1cccc2c1C(=O)CC2NC(=O)C(F)(F)F (configuration not stated),0%,4%,-3,-2%,13,11%
CCc1cccc(CC)c1NC(=O)C1CN(S(=O)(=O)c2ccccc2)CCN1S(=O)(=O)c1ccccc1 (configuration not stated),-9%,13µM*,-1,-23%,-2,?
COc1ccc(/C=C/C(=O)c2ccc(OC)cc2OC)c(OC)c1,2%,?,7,·,4,·
CS(=O)(=O)Nc1ccc2c(c1)nc1n2CCOC1,-20%,4%,0,9%,-28,22%
Cc1cc(C)cc(NC(=O)c2ccc([N+](=O)[O-])o2)c1,-6%,?,34*,?,35*,?
O=C(O)CC(c1cccc(Cl)c1)n1cccc1 (configuration not stated),11%,11µM*,-4,0%,-13,1%
BrC(=C\c1ccccc1)/C=N/Nc1nc(N2CCOCC2)nc(N2CCOCC2)n1,-26%,?,-3,-17%,-10,7.9µM*
O=C(CN1CCCCC1)NCCNC(=O)CN1CCCCC1,-9%,-19%,-4,-22%,-3,?
OCCN1CN=C(Nc2nc3ccccc3o2)NC1,-4%,-1%,-1,4%,-4,-3%[46.1 µM]
CCNS(=O)(=O)c1ccc(NC(=O)Nc2cc(C)ccc2OC)cc1,5%,13µM*,-2,·,40,·
Nn1c(SCc2ccc(F)cc2)nnc1-c1ccccn1,59%,11%,34*,?,68*,30%[46.1 µM]
Cc1nc(C)c(-c2ccc(SCc3ccc([N+](=O)[O-])cc3)nn2)s1,-29%,32µM*,10,·,4,·
CN(C)c1ccc(CNC(=O)C2CCN(S(=O)(=O)c3ccc4c(c3)CCCC(=O)N4)CC2)cc1,-8%,-3%,1,16%[46.1 µM],1,2%[46.1 µM]
Cc1nc(CN(C)C(=O)C2CCC(=O)N(CCc3cccc(F)c3)C2)cs1 (configuration not stated),-7%,15%,-2,-6%,4,-1%
SMILES,FMDV inh,HCV inh,Cycloheximide cs,Lassa entry inh,Shiga toxin inh,Marburg entry inh
COC(=O)c1cccc(-n2c(CCC(=O)O)ccc2-c2cccs2)c1,-12%,11%,19*,2%[46.1 µM],49*,·
O=C(Nc1ccc(Cl)c(Cl)c1)N1CC=CCC1,18%,-23%,33*,-17%,86*,-6%
O=C(NCc1ccccc1F)c1ccc(S(=O)(=O)NCc2ccco2)cc1,7%,?,·,?,·,-12%[46.1 µM]
O=C1/C(=C/c2cccnc2)CCc2c1[nH]c1ccccc21,37%,-29%,48*,-22%,68*,?
CC(C)(C)CC(=O)Nc1ccc(-c2cn3cccnc3n2)cc1,56%,0%,39*,?,72*,0%
O=C(O)c1ccc(N=Cc2c(O)ccc3ccccc23)cc1,-5%,-8%,2,-3%[46.1 µM],·,?
Cc1nn(-c2ccccc2)nc1C(=O)Nc1cccc(C(=O)NC2CC2)c1,32µM*,·,·,·,·,·
Cc1nn(-c2nc(-c3ccc(F)cc3)cc(C(F)(F)F)n2)c(C)c1Cl,-13%,·,·,4%[46.1 µM],·,?
O=C1c2cc([N+](=O)[O-])cc3cc([N+](=O)[O-])cc(c23)C(=O)N1c1ccccn1,13µM*,?,-2,?,-5,?
Cc1ccc2c(c1)nc1c3ccccc3nc(-c3ccccc3N)n21,-2%,·,·,·,·,·
Cc1cccc(NC(=S)N(CCCN2CCCC2)Cc2cccn2Cc2ccc(Cl)cc2)c1,-19%,?,-3,?,-3,7.1µM*
OC(COc1ccc(Cl)cc1Cl)Cn1ccnc1 (configuration not stated),-14%,-25%,13*,9%,17,?
O=C(NNC(=S)NC1CCCCC1)c1ccc2c(c1)OCO2,92%,-24%,-2,20%,-4,1%
Cc1ccc(Nc2nc(Cl)nc(NC3CCCCC3)n2)cc1,37%,?,25*,-26%,62*,?
C=CCNC(=S)N/N=C(\C)c1ccc(OC)cc1,-6%,?,7,?,-1,-3%[46.1 µM]
O=C(N/N=C/c1ccoc1)c1cc(O)cc(O)c1,-3%,26%,11,9%,-28,-2%
Cc1ccccc1OCCN1C(=O)c2ccccc2C1=O,·,17%,47*,3%,154*,0%
O=C(NC(=O)C(F)(F)F)Nc1ccc(S(=O)(=O)Nc2nccs2)cc1,3%,20%,-1,·,·,·
O=C(/C=C/c1ccc(F)cc1)c1cc(Br)ccc1O,-19%,-5%,15*,?,77*,5%[46.1 µM]
CC1CCC(=NNc2ccc(C(F)(F)F)cc2[N+](=O)[O-])CC1 (configuration not stated),-18%,25%,6,2%,-6,1%
CCOC(=O)CCS(=O)(=O)c1nc(-c2ccccc2)cc(C(F)(F)F)n1,20µM*,10µM*,-6,13µM*,-14,6.3µM*
Oc1ccc(N=Nc2ccc3c(c2)OCCO3)c(O)c1,?,8%,22*,·,25,·
COc1ccc(OC)c(S(=O)(=O)N2CCC(C(=O)Nc3ccc(C)c(C)c3)CC2)c1,25µM*,?,-1,-24%,-13,?

# Screening data from PubChem.
